What follows are compounds tested on T1, YSK1. Details: concentration: 1 μM,replicates: in singlicate; n = 1.
T1 construct: gene STK25
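Further: KINOMEscan kinase panel screen.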

| SMILES | %Inh [%] |
| --- | --- |
| CC(C(=O)NC1CCN(c2ccnc(Nc3ccc(F)cc3)n2)C1)c1ccc(Cl)cc1 (centres unmarked) [GSK1379713] | 0 |
| CNC(=O)c1ccccc1Nc1nc(Nc2cccc(CS(C)(=O)=O)c2)ncc1C.O=CO [GSK1520489] | 45 |
| COc1ccc(Nc2nccc(N3CCC(NC(=O)c4cccc(C#N)c4)C3)n2)cc1 (centres unmarked) [GSK1379730] | 0 |
| CN1CCN(CCNc2nc3cc(Oc4ccc(NC(=O)Nc5cc(C(F)(F)F)ccc5F)cc4)ccc3[nH]2)CC1.Cl.Cl [GW768504] | 9 |
| COc1cc(Nc2nccc(N3CCC(NC(=O)c4cccc(C#N)c4)C3)n2)cc(OC)c1OC (centres unmarked) [GSK1379751] | 3 |
| CSc1nccc(-c2c(-c3ccc(F)cc3)ncn2CCCN2CCOCC2)n1.Cl [SB-217146] | 0 |
| O=C(NCC1CC1)c1ccc(-c2cc(C(=O)NC3CC3)ccc2F)cc1 [GW810445] | 3 |
| Cl.Cl.NC[C@H](CC1CCCCC1)NC(=O)c1ccc(-c2ccnc3[nH]ccc23)s1 [GSK1581428] | 0 |
| Cc1cccc(-c2nc(Nc3ccncc3)c3sccc3n2)n1 [GW869641] | 0 |
| CCNCC(Cc1ccccc1)NC(=O)c1cc(Br)c(-c2ccnc3[nH]ccc23)s1.Cl.Cl (centres unmarked) [GSK1383280] | 18 |
| CC(C)S(=O)(=O)N1CCN(Cc2ccc3c(c2)nc(NC(=O)c2ccsc2)n3C[C@H](O)c2ccccc2)CC1 [GW635815] | 0 |
| CN(c1cccc(CNc2nc(Nc3ccc4c(c3)CC(=O)N4)ncc2C(F)(F)F)c1)S(C)(=O)=O | 0 |
| COc1cc2nccc(Nc3ccc(Oc4ccccc4)cc3)c2cc1OC.Cl [GI261656] | 0 |
| c1ccc(Oc2ccc(Nc3ccnc4ccc(-c5ccccn5)cc34)cc2)cc1 [GW407034] | 0 |
| Cn1ccc2ncnc(Oc3ccc(NC(=O)Nc4cc(C(C)(C)C)on4)c(Cl)c3)c21 | 0 |
| CS(=O)(=O)Nc1ccc(-c2ccnc3[nH]ccc23)cc1 [GSK993273] | 51 |
| FC(F)(F)c1cc(Br)cc(Nc2nccc(-c3cnn4ncccc34)n2)c1 [GW810578] | 0 |
| Cn1ccc2ncnc(Oc3ccc(NC(=O)Nc4cccc(C(F)(F)F)c4)c(F)c3)c21 | 0 |
| CN(c1ccccc1CNc1nc(Nc2ccc3c(c2)CC(=O)N3)ncc1C(F)(F)F)S(C)(=O)=O | 11 |

| SMILES | %Inh [%] |
| --- | --- |
| O=C1NCCc2[nH]c(-c3ccncc3)cc21 | 0 |
| COc1cccc(CNC(=O)NC2CCN(c3ccnc(Nc4cc(OC)c(OC)c(OC)c4)n3)C2)c1 (centres unmarked) [GSK1379765] | 0 |
| CC(C)c1nc(-c2cccc(NS(=O)(=O)c3ccccc3)c2)c(-c2ccnc(Nc3ccc4c(c3)CN(C)CC4)n2)s1 [GSK1649598] | 56 |
| C[C@@H](Oc1cc(-n2cnc3ccc(-c4ccncc4)cc32)sc1C(N)=O)c1ccccc1Cl [GSK483724] | 2 |
| Cc1ccc(C(=O)Nc2ccc(Oc3ccc4nc(NC(=O)C5CC5)cn4c3)c(F)c2)c(=O)n1-c1ccccc1 | 0 |
| CN1CCN(CCCNc2nccc(-c3c(-c4ccc(F)cc4)nn4cc(C(N)=O)ccc34)n2)CC1 [GW622475] | 22 |
| CS(=O)c1ccc(-c2coc3ccc(-c4n[nH]c(=O)o4)cc23)cc1 (centres unmarked) | 7 |
| O=c1[nH]cc(-c2ccc(O)cc2)c2sc(-c3ccncc3)cc12 [GSK1033723] | 0 |
| Cn1ccc2ncnc(Oc3ccc(NC(=O)Nc4cccc(C(F)(F)F)c4)c(Cl)c3)c21 | 0 |
| Cc1ccc(Nc2ccnc(Nc3ccc4c(c3)CS(=O)(=O)C4)n2)cc1O.Cl [GW579362] | 39 |
| Cc1ccn2nc(-c3ccc(F)cc3)c(-c3ccncc3)c2c1.Cl [GW457859] | 15 |
| C[C@@H](Oc1cc(-n2cnc3cc(-c4ccncc4)ccc32)sc1C(N)=O)c1ccccc1Cl [GSK479719] | 0 |
| Cc1ccc2c(-c3ccnc(Nc4ccc(C(F)(F)F)cc4)n3)cnn2n1 [GW819776] | 0 |
| COc1cccc(C2=C(Nc3cccc(Cl)c3)C(=O)NC2=O)c1 [SB-341556] | 0 |
| Cn1ccc2ncnc(Oc3ccc(NC(=O)Nc4cncc(C(F)(F)F)c4)c(Cl)c3)c21 | 0 |
| O=C(Nc1ccccc1)c1cccc(Oc2ccc3nccn3n2)c1 | 0 |
| O=C(Nc1cccc(C(F)(F)F)c1)c1cccc(Oc2ccc3nccn3n2)c1 | 0 |
| Cn1cc(-c2cccc3c(N)c(C(N)=O)nnc23)cn1 | 5 |

The compounds below were run on T2, YSK4. Details: concentration: 1 μM,replicates: in singlicate; n = 1.
T2 construct: gene MAP3K19

| SMILES | %Inh [%] |
| --- | --- |
| CC(C(=O)NC1CCN(c2ccnc(Nc3ccc(F)cc3)n2)C1)c1ccc(Cl)cc1 (centres unmarked) [GSK1379713] | 0 |
| CNC(=O)c1ccccc1Nc1nc(Nc2cccc(CS(C)(=O)=O)c2)ncc1C.O=CO [GSK1520489] | 99.8 |
| COc1ccc(Nc2nccc(N3CCC(NC(=O)c4cccc(C#N)c4)C3)n2)cc1 (centres unmarked) [GSK1379730] | 0 |
| CN1CCN(CCNc2nc3cc(Oc4ccc(NC(=O)Nc5cc(C(F)(F)F)ccc5F)cc4)ccc3[nH]2)CC1.Cl.Cl [GW768504] | 10 |
| COc1cc(Nc2nccc(N3CCC(NC(=O)c4cccc(C#N)c4)C3)n2)cc(OC)c1OC (centres unmarked) [GSK1379751] | 39 |
| CSc1nccc(-c2c(-c3ccc(F)cc3)ncn2CCCN2CCOCC2)n1.Cl [SB-217146] | 25 |
| O=C(NCC1CC1)c1ccc(-c2cc(C(=O)NC3CC3)ccc2F)cc1 [GW810445] | 6 |
| Cl.Cl.NC[C@H](CC1CCCCC1)NC(=O)c1ccc(-c2ccnc3[nH]ccc23)s1 [GSK1581428] | 99.7 |
| Cc1cccc(-c2nc(Nc3ccncc3)c3sccc3n2)n1 [GW869641] | 41 |
| CCNCC(Cc1ccccc1)NC(=O)c1cc(Br)c(-c2ccnc3[nH]ccc23)s1.Cl.Cl (centres unmarked) [GSK1383280] | 92.5 |
| CC(C)S(=O)(=O)N1CCN(Cc2ccc3c(c2)nc(NC(=O)c2ccsc2)n3C[C@H](O)c2ccccc2)CC1 [GW635815] | 90.6 |
| CN(c1cccc(CNc2nc(Nc3ccc4c(c3)CC(=O)N4)ncc2C(F)(F)F)c1)S(C)(=O)=O | 96.8 |
| COc1cc2nccc(Nc3ccc(Oc4ccccc4)cc3)c2cc1OC.Cl [GI261656] | 0 |
| c1ccc(Oc2ccc(Nc3ccnc4ccc(-c5ccccn5)cc34)cc2)cc1 [GW407034] | 7 |
| Cn1ccc2ncnc(Oc3ccc(NC(=O)Nc4cc(C(C)(C)C)on4)c(Cl)c3)c21 | 99.5 |
| CS(=O)(=O)Nc1ccc(-c2ccnc3[nH]ccc23)cc1 [GSK993273] | 96.5 |
| FC(F)(F)c1cc(Br)cc(Nc2nccc(-c3cnn4ncccc34)n2)c1 [GW810578] | 64 |
| Cn1ccc2ncnc(Oc3ccc(NC(=O)Nc4cccc(C(F)(F)F)c4)c(F)c3)c21 | 68 |
| CN(c1ccccc1CNc1nc(Nc2ccc3c(c2)CC(=O)N3)ncc1C(F)(F)F)S(C)(=O)=O | 91.4 |

| SMILES | %Inh [%] |
| --- | --- |
| O=C1NCCc2[nH]c(-c3ccncc3)cc21 | 99.4 |
| COc1cccc(CNC(=O)NC2CCN(c3ccnc(Nc4cc(OC)c(OC)c(OC)c4)n3)C2)c1 (centres unmarked) [GSK1379765] | 37 |
| CC(C)c1nc(-c2cccc(NS(=O)(=O)c3ccccc3)c2)c(-c2ccnc(Nc3ccc4c(c3)CN(C)CC4)n2)s1 [GSK1649598] | 55 |
| C[C@@H](Oc1cc(-n2cnc3ccc(-c4ccncc4)cc32)sc1C(N)=O)c1ccccc1Cl [GSK483724] | 68 |
| Cc1ccc(C(=O)Nc2ccc(Oc3ccc4nc(NC(=O)C5CC5)cn4c3)c(F)c2)c(=O)n1-c1ccccc1 | 0 |
| CN1CCN(CCCNc2nccc(-c3c(-c4ccc(F)cc4)nn4cc(C(N)=O)ccc34)n2)CC1 [GW622475] | 14 |
| CS(=O)c1ccc(-c2coc3ccc(-c4n[nH]c(=O)o4)cc23)cc1 (centres unmarked) | 55 |
| O=c1[nH]cc(-c2ccc(O)cc2)c2sc(-c3ccncc3)cc12 [GSK1033723] | 98.8 |
| Cn1ccc2ncnc(Oc3ccc(NC(=O)Nc4cccc(C(F)(F)F)c4)c(Cl)c3)c21 | 77 |
| Cc1ccc(Nc2ccnc(Nc3ccc4c(c3)CS(=O)(=O)C4)n2)cc1O.Cl [GW579362] | 99.1 |
| Cc1ccn2nc(-c3ccc(F)cc3)c(-c3ccncc3)c2c1.Cl [GW457859] | 0 |
| C[C@@H](Oc1cc(-n2cnc3cc(-c4ccncc4)ccc32)sc1C(N)=O)c1ccccc1Cl [GSK479719] | 97.5 |
| Cc1ccc2c(-c3ccnc(Nc4ccc(C(F)(F)F)cc4)n3)cnn2n1 [GW819776] | 43 |
| COc1cccc(C2=C(Nc3cccc(Cl)c3)C(=O)NC2=O)c1 [SB-341556] | 38 |
| Cn1ccc2ncnc(Oc3ccc(NC(=O)Nc4cncc(C(F)(F)F)c4)c(Cl)c3)c21 | 17 |
| O=C(Nc1ccccc1)c1cccc(Oc2ccc3nccn3n2)c1 | 12 |
| O=C(Nc1cccc(C(F)(F)F)c1)c1cccc(Oc2ccc3nccn3n2)c1 | 77 |
| Cn1cc(-c2cccc3c(N)c(C(N)=O)nnc23)cn1 | 94.4 |

— paper PMC5540273 (PLoS ONE, 2017)
